Source: PubChem BioAssay
An excerpt weighted towards active compounds, which were near 1.8% of everything screened.
HDAC3 inhib – HDAC3 deacetylase inhibitors, primary screen, biochemical, fluorescence, cell-free homogeneous; recombinant HDAC3, fluorogenic peptide/trypsin coupled; inhibition, % at 8.3 µM; 320,000 tested, 0.15% active; Histone deacetylase 3 (Homo sapiens), O15379; in the data active = inhibition above about 26%, passing the limit was not always enough
Neddylation inh – inhibitors of cullin neddylation, primary screen, biochemical, TR-FRET, uHTS, NAE and Ubc12; inhibition, % at 25 µM; NEDD8-conjugating enzyme Ubc12 (Homo sapiens) + NEDD8-activating enzyme E1 regulatory …; 360,000 tested, 0.58% active; AID 651699, 2012; in the data active = inhibition above about 36%
Target sequence (P61081 whole entry, looked up): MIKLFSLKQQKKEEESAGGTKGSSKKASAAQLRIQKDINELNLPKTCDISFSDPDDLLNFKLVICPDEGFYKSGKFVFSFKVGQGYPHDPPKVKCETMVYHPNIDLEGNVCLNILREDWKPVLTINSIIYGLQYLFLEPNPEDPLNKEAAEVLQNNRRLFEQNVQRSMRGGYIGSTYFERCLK
Target sequence (Q13564 whole entry, looked up): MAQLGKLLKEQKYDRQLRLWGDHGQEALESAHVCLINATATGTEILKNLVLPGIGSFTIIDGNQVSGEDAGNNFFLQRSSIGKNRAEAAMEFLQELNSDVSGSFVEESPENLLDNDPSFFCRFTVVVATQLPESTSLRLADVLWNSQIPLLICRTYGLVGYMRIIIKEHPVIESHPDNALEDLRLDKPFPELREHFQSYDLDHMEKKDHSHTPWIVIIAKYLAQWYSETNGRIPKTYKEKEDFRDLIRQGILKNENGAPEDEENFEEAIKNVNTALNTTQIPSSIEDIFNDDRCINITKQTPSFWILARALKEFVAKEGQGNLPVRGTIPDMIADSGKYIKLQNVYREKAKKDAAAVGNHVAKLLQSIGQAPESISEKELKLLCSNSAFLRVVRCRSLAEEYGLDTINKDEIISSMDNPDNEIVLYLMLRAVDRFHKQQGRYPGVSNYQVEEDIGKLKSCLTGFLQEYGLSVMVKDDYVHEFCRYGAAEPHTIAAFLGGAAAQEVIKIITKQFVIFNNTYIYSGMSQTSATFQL
GRK2 inh – compounds blocking aptamer binding on GRK2 – biochemical, human GRK2, bead flow cytometry, HTS, primary screen | FAM-aptamer displacement from GRK2 | Beta-adrenergic receptor kinase 1 (Homo sapiens), P25098 | 330,000 tested, 0.59% active | inhibition of aptamer binding, % at 10 µM;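 active = inhibition of aptamer binding above 40%, roughly 3 SD of noise, on plates passing a quality check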;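 also: median bead fluorescence of bound FAM aptamer so fluorescent compounds give negative values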
Cardio protect – cardioprotection against H2O2-induced cell death, primary screen, uHTS, H9c2 cells, ATPLite luminescence. H9c2 cardiomyocytes, H2O2 injury protection, 2 h. protection from H2O2 cell death, % at 20 µM. 360,000 tested, 0.63% active. AID 588492, 2011;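 active = compounds giving at least 50% protection of heart cells from peroxide-induced death in the single-dose screen, raw or plate-pattern-corrected value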;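 also: 0% = DMSO wells with peroxide and 100% = DMSO wells without peroxide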
* marks the source's active call; other numbers are inactive results; i = inactive; · = no result shown.

SMILES	HDAC3 inhib	Neddylation inh	GRK2 inh	Cardio protect
COc1cc(/C=N/NC(=O)c2[nH]nc3c2CCc2ccccc2-3)ccc1O	8.4	27.6	2.0	53.7*
C[C@@H](CO)NC(=O)c1ccc2c3n(nc2c1)-c1ccc(Cl)cc1CO3	1.5	26.2	3.0	-7.4
Cc1ccc(-n2nc(CN3CCOCC3)c(-c3ccccc3)c2N)cc1Cl	-14.3	18.5	0.0	-1.5
Cc1ccc2[nH]c(=O)c(C3C(C#N)=C(N)Oc4c3ccc3cccnc43)cc2c1 (stereo not drawn)	0.3	-9.8	5.0	64.4*
COCCn1c(SCC(=O)Nc2cc(C)cc(C)c2)nnc1C(C)C	-2.3	-0.8	2.0	-0.1
Cc1nc2ccc(CN(C)c3ccc(C(=O)N[C@@H](CCC(=O)O)C(=O)O)s3)cc2c(=O)[nH]1	4.1	·	53.0*	·
COc1ccc(-c2cc(C(=O)N3CCCCCC3)c3ccccc3n2)c(OC)c1	·	41.8*	0.0	-2.4
COc1ccc(Cl)cc1-c1nc(-c2ccc(NC(=O)c3cccs3)cc2)no1	-13.6	·	6.0	56.0*
Nc1nc(-c2ccc(S(=O)(=O)N3CCCCC3)cc2)cs1	-7.2	44.5*	0.0	-16.9
O=C(Nc1ccc(-c2noc(-c3cccs3)n2)cc1)c1cccnc1	3.3	3.7	2.0	63.8*
N#Cc1c(-c2cccs2)cc(-c2cccnc2)nc1N	-4.1	·	0.0	72.6*
COc1cc(NC(=O)c2cc(-c3ccccc3)on2)cc(OC)c1OC	6.5	1.1	0.0	3.3
O=C(O)c1ccc(N/N=C/c2cn(Cc3ccccc3F)c3ccccc23)cc1	0.6	46.1*	4.0	-6.4
O=C(N/N=C\c1c(O)ccc2ccccc12)c1ccc(O)cc1	6.9	25.5	5.0	47.5
COc1ccc(S(=O)(=O)N2CCN(C)CC2)cc1C(=O)Nc1ccccc1	-0.2	-1.7	0.0	-3.3
C=CCC[C@@H](Cc1ccc(F)cc1)C(=O)OC[C@@H](NC(=O)[C@@H](CC=C)CC(=O)N[C@@H](CO)Cc1ccccc1)C(C)(C)C	18.1	-10.3	1.0	-11.0
CN(C)CCCN(C(=O)c1ccc2c(c1)OCCO2)c1nc2cc3c(cc2s1)OCO3	19.0	2.7	0.0	19.8
COCCNC(=O)C(c1ccccc1F)N(C(=O)C(=O)NC1CCCC1)C1CCCCC1 (stereo not drawn)	1.4	5.0	0.0	1.2
CCOc1ccccc1NC(=O)c1cc(S(=O)(=O)NCc2ccco2)ccc1F	-3.6	12.3	1.0	-5.8
O=C(c1cccc(-n2cccc2)c1)N1CCN(S(=O)(=O)c2ccccc2)CC1	-1.7	3.9	81.0*	-0.9
CCCc1cc(=O)oc2c(CNc3ccc(OCC)cc3)c(O)ccc12	7.2	·	13.0	59.4*
Cn1c(/C=N/NC(=O)c2ccccc2)nc2ccccc21	-0.1	25.4	0.0	65.4*
Oc1ccc(/C=N/Nc2nc(N3CCCC3)nc(N3CCCC3)n2)cc1O	11.4	10.1	0.0	75.9*
COc1ccc(C(C(=O)NCC2CCCO2)N(Cc2ccccc2)C(=O)c2snc(C(N)=O)c2N)cc1OC (stereo not drawn)	1.4	18.4	0.0	6.4
COc1ccc(OC)c(NC(=O)c2cc3ccccc3o2)c1	-11.0	8.5	0.0	0.7
SMILES	HDAC3 inhib	Neddylation inh	GRK2 inh	Cardio protect
C[C@@H]1CN([C@H](C)CO)S(=O)(=O)c2ccc(C#Cc3ccccc3F)cc2O[C@H]1CN(C)C(=O)c1ccc2c(c1)OCO2	·	24.2	·	105.7*
O=C(NNS(=O)(=O)c1ccc([N+](=O)[O-])cc1)c1ccccc1	·	-24.8	·	7.7
COc1cc(C(=O)N/N=C/c2ccc(OC(=O)c3ccccc3)c(OC)c2)ccc1O	4.9	-2.9	1.0	52.2*
CC(C)C[C@@H](CN1CCC[C@@H]1CN1C(=S)NC[C@@H]1Cc1ccc(O)cc1)N1C[C@H](Cc2ccc(O)cc2)N(CCc2ccccc2)C1=S	·	-0.1	·	-8.0
Cc1cccc(-c2n[nH]c(=S)n2/N=C/c2ccc(C)o2)c1	6.7	-0.4	47.0*	-3.4
Cc1cccc(/N=C/c2c(C)[nH]n(-c3ccccc3)c2=O)n1	7.3	-3.8	1.0	-3.0
COc1ccc(N=Cc2cccc(C)c2O)cc1Cl	0.6	10.5	0.0	30.0
CCCCNc1c(-c2ccc(SC(C)CC)cc2)nc2cnccn12 (stereo not drawn)	31.5*	-9.0	0.0	-9.8
CCOc1ccccc1NC(=O)c1cccc(N2C(=O)CCC2=O)c1	4.1	5.2	1.0	2.7
O=C(O)c1ccccc1NC(=O)N1CCOCC1	-27.2	·	4.0	2.6
CC(C)C(C(=O)O)N1C(=O)/C(=C/c2cccn2C)SC1=S (stereo not drawn)	33.4*	-55.0	0.0	3.4
Cc1cc(C(=O)Nc2cc(Br)ccc2O)on1	-3.2	-5.2	2.0	-4.5
COc1cc(-c2ccc3c(=O)c4ccccc4n(C)c3c2)cc(OC)c1OC	8.4	15.8	2.0	88.5*
Cc1ccc(S(=O)(=O)NCC(=O)OCC(=O)N2C(C)CCCC2C)cc1 (stereo not drawn)	-4.4	3.4	0.0	-6.3
O=C(Cn1[nH]c(=O)c2ccccc2c1=O)Nc1ccc2c(c1)CCC2	2.0	1.4	0.0	29.0
CCOc1cc(NC(=O)C2CC2)c(OCC)cc1NC(=O)c1cc(OC)c(OC)c(OC)c1	-1.0	·	1.0	14.1
O=C(Cn1[nH]c(=O)c2ccccc2c1=O)NC1CCCCCC1	6.5	3.3	2.0	77.8*
Cc1ccc(C)n1-c1cc([N+](=O)[O-])ccc1-n1ccnc1	1.5	-27.1	0.0	-0.3
O=C(/C=C/c1ccccc1)c1cc(Br)ccc(=O)c1O	7.8	-24.9	5.0	43.5
N#Cc1ccccc1S(=O)(=O)N1CCN(c2nc(-c3cccnc3)nc3ccccc23)CC1	·	-59.8	·	83.1*
CC(=O)N1CCN(c2ccccc2NC(=O)c2ccc(-c3cccc([N+](=O)[O-])c3)o2)CC1	-1.6	-16.0	1.0	79.2*
Cc1cc(O)c(C)c(O)c1/C=N/NC(=O)c1cccnc1	6.9	-11.7	8.0	51.3*
O=C(COC(=O)c1cccc(S(=O)(=O)N2CCOCC2)c1)NC1CCCCC1	·	1.4	·	-0.3
CCCN1Cc2cccc(C(=O)Nc3ccc(C)cc3)c2C1=O	3.4	23.2	0.0	0.1
Cc1nc2ccccc2c2oc(C(=O)Nc3ccc4c(c3)OCCO4)cc12	-0.4	·	2.0	99.5*
SMILES	HDAC3 inhib	Neddylation inh	GRK2 inh	Cardio protect
CCN(CC)C(=O)C1=C(C)N(Cc2ccc(C(C)(C)C)cc2)C(=O)C(CC(=O)NCCN2CCOCC2)C1 (stereo not drawn)	·	-4.7	·	4.4
COc1cc(C)cc2oc(=O)c(CC(=O)N3CCN(C(=O)C4COc5ccccc5O4)CC3)c(C)c12 (stereo not drawn)	-19.0	·	0.0	47.0*
CN(Cc1cc(=O)n2ccsc2n1)C1CCCCC1	-10.1	27.9	0.0	7.1
N#CC1=C(N)Oc2c(ccc3cccnc23)C1c1ccccc1 (stereo not drawn)	-14.5	9.5	3.0	58.1*
COc1ccccc1/C=C/C(=O)c1c2c(c(C)[nH]c1=O)CCCC2	9.3	-1.5	4.0	13.2
COc1ccc(C(C(=O)NC2CCCCC2)N(Cc2cccs2)C(=O)Cc2c[nH]c3ccccc23)cc1OC (stereo not drawn)	-1.5	7.9	0.0	52.2*
